Laboratory results taken from PubChem BioAssay AID1117319 (Southern Research Institute, 2015).
Out of some 260,000 compounds screened, about 1,500 (0.58%) were called active. Inconclusive results (about 5%) are left out.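 How the source made its calls: active means inhibition above a set limit at one or more doses, reproduced on every date tested; inconclusive means results disagree between test dates, or hit never tested in dose response; inactive means the rest.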 Not all results are given here. Potency and affinity values are given separately.

These compounds were tested against Virion infectivity factor (Human immunodeficiency virus type 1 group M subtype B (isolate BH10)) + Virion infectivity factor (Human immunodeficiency virus type 1 group M subtype B (isolate BRU/LAI)) + Virion infectivity factor (Human immunodeficiency virus type 1 group M subtype B (isolate PCV12)) + Virion infectivity factor (Human immunodeficiency virus type 1 group M subtype B (isolate HXB2)) + DNA dC->dU-editing enzyme APOBEC-3G (Homo sapiens) (UniProt P69720+P69721+P69722+P69723+Q9HC16) (assay: HIV-1 Vif–A3G interaction blockers – biochemical, TR-FRET, GST-Vif 1-94, biotin-A3G peptide, dose response retest, primary screen (AID 1117319;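 further: Vif residues 1-94 fused to GST binding biotinylated APOBEC3G peptide 110-148; 0% = full assay without inhibitor and 100% = GST in place of GST-Vif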)). Details: TR-FRET GST-Vif / biotin-A3G peptide binding; active compounds read high.

inhibition, inactive:
Cc1nn(CC(=O)NC2CCS(=O)(=O)C2)c(C)c1[N+](=O)[O-] (stereo not given) -7.13%, Cc1cc(S(=O)(=O)N2CCOCC2)ccc1OCC(=O)N1CCCCC1 25.7%, Cc1ccc(NC(=O)CCNS(=O)(=O)c2cccc3nonc23)cc1 2.21%, CCc1cccc(NC(=O)CCNS(=O)(=O)c2cccc3nonc23)c1 9.44%, CC(C)Cn1c2c(c(=O)[nH]c1=O)C(NS(=O)(=O)c1ccc(Cl)cc1)(C(F)(F)F)C(=O)N2 (stereo not given) -5.6%, COc1cccc(C(=S)N2CCCC2)c1OC 0.47%, O=C1C2CCCN2C(=O)N1CCCCN1CCN(c2ccc(F)cc2)CC1 (stereo not given) -0.87%, O=C1C2CCCN2C(=O)N1CCCN1CCN(c2ccc([N+](=O)[O-])cc2)CC1 (stereo not given) -0.31%, COc1cccc(-n2nc(C(N)=O)c(O)cc2=O)c1 -7.89%, O=C(O)CCC(=O)NNc1ncnc2ccccc12 -0.06%, CC(=O)NNc1ncnc2ccccc12 16%, Cc1cc(N/N=C/c2ccncc2)nc2ccccc12 8.69%, COC(=O)CC1SC(=O)NC1=Nc1ccc(C)cc1 (stereo not given) 19.1%, CCCCn1c(N)c(N(CCOC)C(=O)c2ccc(OCc3c(C)noc3C)cc2)c(=O)[nH]c1=O 5.41%, O=C(CSc1ncnc2sccc12)Nc1ccccc1F -5.44%, O=C(CSc1ncnc2sccc12)Nc1ccccc1 -6.5%, Cc1ccc2c(c1)C(c1ccccc1)CC(=O)O2 (stereo not given) -9.94%, Nn1c(SCC(=O)Nc2ccc3c(c2)OCO3)nnc1C(F)(F)F 1.55%, Cn1c(SCCC#N)nnc1-c1ccc(F)cc1 11.1%, O=C(O)CSc1nnc(-c2ccncc2)n1C1CCCCC1 -0.35%, C/C(=C\C(=O)c1ccc(C)cc1)Nc1ccc(N2CCOCC2)cc1 11.1%, COc1ccc2nc(C)cc(Nc3ccccc3OC)c2c1 -8.19%, Cc1cccc(S(=O)(=O)c2c(C)cc(C)nc2Cl)c1 -4.17%, COc1ccc(CN2CCN(c3nc4ccccc4s3)CC2)cc1 -11.5%, Cc1ccc(CN(Cc2ccccc2)C(=S)Nc2ccccc2C)o1 13.2%, CC(=O)N(C)/C=C1\Sc2ccccc2C1=O 1.33%, CN(C)/C=C1/Sc2ccccc2C1=O -7.14%, CCOC(=O)C(CC(=O)O)N1CCCCC1 (stereo not given) -2.07%, Cc1ccc(C(=O)Nc2ccc(CC(=O)O)cc2)o1 1.07%, Cc1ccc(C(=O)Nc2ccc(F)cc2)o1 -0.54%, CCOC(=O)c1ccc(N/C=C/C(=O)C(C)(C)C)cc1 5.83%, COc1ccc(N/C=C/C(=O)C(C)(C)C)cc1 -3.89%, CCN(CC(=O)Nc1c(F)cccc1F)C(=O)C1CC(=O)N(CCc2ccccc2)C1 (stereo not given) 5.22%, CN(CCC#N)C(=O)CC1(Cc2ccccc2)CCOC(C)(C)C1 (stereo not given) -1.26%, Cc1cccc(Nc2c([N+](=O)[O-])ccc3nonc23)c1C -5.88%, Cc1cc(C)cc(NC2=NCC(=O)N2Cc2ccccc2)c1 2.08%, CCOCCCNC(=O)Cn1cnc2c(cnn2-c2ccc(F)cc2)c1=O -2.53%, Cc1ccccc1N(C=O)c1ccccc1C -8.26%, COc1cccc(OCCNS(=O)(=O)c2cccc([N+](=O)[O-])c2)c1 -4.86%, O=[N+]([O-])c1cc(Cl)c2cccnc2c1O -6.11%, CCOc1cccc(CN2CCN(c3cccc(C(F)(F)F)c3)CC2)c1O 28.2%, Cc1ccc([N+](=O)[O-])c2cccnc12 1.02%, Oc1c(CN2CCOCC2)cc(COCc2ccccc2)c2cccnc12 29.4%, O=[N+]([O-])c1cc(CN2CCN(c3ccccc3)CC2)c(O)c2ncccc12 12.7%, O=[N+]([O-])c1ccc(O)c2cccnc12 -6.29%, Oc1c(Cl)cc(CN2CCCCC2)c2cccnc12 10.4%, O=[N+]([O-])c1cc(F)c2cccnc2c1O 18.9%, CCOC(=O)c1cc(-c2cccs2)[nH]n1 3.68%, O=C1C(c2ccccc2)c2ccccc2N1Cc1ccccc1 (stereo not given) -2.08%, CCOc1ccc(OCCn2ccnc2)cc1 -0.21%, Cc1nc2ccc(NS(=O)(=O)c3cccc([N+](=O)[O-])c3)cc2s1 -2.07%, COCCNC(=O)Nc1ccc2nc(C)sc2c1 3.2%, Cc1nc2ccc(NC(=O)NCCCO)cc2s1 -2.1%, O=C(Nc1ccc2nc(-c3cccs3)c(-c3cccs3)nc2c1)NC1CC1 -3.31%, O=C(Nc1ccc(N2CCOCC2)cc1)Nc1ccc2nc(-c3ccco3)c(-c3ccco3)nc2c1 16%, COCCNC(=O)Nc1ccc2nc(-c3cccs3)c(-c3cccs3)nc2c1 13.9%, OCCCNC(=S)Nc1ccc2nc(-c3ccccn3)c(-c3ccccn3)nc2c1 16.7%, O=C(Nc1ccc2nsnc2c1)NC1CCCCC1 -12.3%, O=C(NCCO)Nc1ccc2nsnc2c1 13.2%, COc1cc2[nH]c(=O)c(C(=O)NCc3ccc(C)cc3)c(O)c2cc1OC -8.1%, O=C1NC[C@H](c2ccccc2)N(CCc2cc(C(F)(F)F)cc(C(F)(F)F)c2)C1=O -3.13%, COC(=O)c1sc2nc(C)c([N+](=O)[O-])c(C)c2c1N 6.2%, CC(C)c1nnc(NC(=O)CC(=O)Nc2ccccc2C(=O)O)s1 15.4%, CCOC(=O)c1c(NC(=O)COC(=O)CCOc2ccc(OCC)cc2)sc(C(=O)N(C)C)c1C -2.2%, Cc1nc(CC(=O)Nc2nccs2)cs1 -1.06%, COC(=O)C1=C(C(=O)OC)[C@@H]2Nc3ccccc3[C@@]23C[C@@H](C(=O)OC)N=C3N1 0.57%, CN(CC(=O)Nc1ccccc1N1CCOCC1)S(=O)(=O)c1ccc(F)cc1 4.33%, O=C(c1ccc(Cl)cc1)c1cnc(-c2ccc(Cl)cc2)s1 -4.73%, O=C(CCCCl)Nc1c2c(nn1-c1ccccc1)CSC2 -3.73%, Cc1cc2nc(C3CCN(Cc4nnnn4Cc4cccs4)CC3)[nH]c2cc1C 1.05%, COC(=O)C1CC(c2ccccc2)N(c2ccccc2)O1 (stereo not given) -1.63%, CS(=O)(=O)N1CCCC(C(=O)NCCN2CCC(Cc3ccccc3)CC2)C1 (stereo not given) -4.71%, CS(=O)(=O)N1CCCC(C(=O)NCCCN2CCN(Cc3ccccc3)CC2)C1 (stereo not given) 8.72%, COc1ccccc1/C=C/C(=O)OCC(=O)Nc1ccccc1Sc1ccccc1 -5.26%, Cc1cc(C(=O)N(C)Cc2c(F)cccc2Cl)c2ccccc2n1 -2.57%, Cc1ccc(S(=O)(=O)CCC(=O)OCc2cc(C)ccc2C)cc1 4.12%, CCn1c(C)cc(C(=O)CSc2nnc(-c3ccco3)o2)c1C 6.55%, Cc1cc(C(=O)CSc2ncccn2)c(C)n1Cc1ccco1 -2.83%, COc1cccc(/C=C/C(=O)OCC(=O)Nc2cc(S(=O)(=O)N3CCOCC3)ccc2C)c1 -9.36%, CCN(CC(=O)NCc1cccs1)C(=O)c1ccc(S(=O)(=O)Nc2ccccc2Cl)cc1 1.56%, CC(=O)Nc1cccc(NC(=O)COc2ccccc2C)c1 -7.35%, Cc1noc(C)c1COc1cccc(C(=O)N(C)Cc2cccs2)c1 -1.46%, COc1ccc2c(c1O)C(=O)c1ccccc1C2=O 23.1%, CC1(C)CC(=O)C(N=Nc2ccc(OC(F)F)cc2)=C(O)C1 12.4%, Cc1cccc(NC(=O)c2ccc(C)c(S(=O)(=O)N3CCCCC3)c2)n1 2.93%, Cc1ccccc1NC(=O)COC(=O)c1cc(=O)c2ccccc2o1 -5.37%, O=Cc1ccc(O)c(O)c1 0.2%, NC(N)=N/N=C/c1ccc(OCc2ccccc2)cc1 -2.74%, COc1ccc(/C=N/N=C/c2ccc(OC)c(O)c2)cc1O -4.01%, Oc1ccc(/C=N/N=C/c2ccc(O)cc2)cc1 4.98%, CC(=O)Nc1ccc(N=Cc2ccc(OCc3ccccc3)cc2)cc1 21.2%, Oc1ccc(/C=N/N(c2ccccc2)c2ccccc2)cc1O 26.2%, Cc1nc(SC(C)C(=O)c2c(N)n(C)c(=O)n(C)c2=O)c2c(C)c(C)sc2n1 (stereo not given) -0.67%, CCOc1ccc(NC(=O)C(C)Sc2nnnn2C)cc1 (stereo not given) 0.56%, COc1cccc(NC(=O)CN(C)C(=O)CN2C(=O)NC(C)(c3ccc4ccccc4c3)C2=O)c1 (stereo not given) 9.34%, Cc1ccc(C)c(NS(=O)(=O)c2ccc(OCC(=O)N3CCCC3)cc2)c1 1.52%, CS(=O)(=O)c1ccc(C(=O)OCC(=O)NC(=O)Cc2ccccc2)cc1 -0.73%, COc1ccc(-n2c(SCC(C)=O)nc3sc(C)c(C)c3c2=O)cc1 -12.1%, CC(C)(C)c1c(Cl)c(O)c(-c2ccccc2)c(=O)n1-c1ccccc1 11.4%, CCN(c1ccccc1)S(=O)(=O)c1ccc2c(c1)N(C(C)=O)CCS2 -1.04%
